Test results: paper PMC5540273 (PLoS ONE, 2017)

tested on: SLK; conditions: concentration: 1 μM, replicates: in singlicate; n = 1
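Note: KINOMEscan kinase panel screen.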

| Structure (SMILES) | %Inh [%] |
| --- | --- |
| COc1cccc(C(=O)Nc2cccc(Oc3ccc4nc(NC(=O)C5CC5)cn4n3)c2)c1 | 49 |
| Cc1cccc(NC(=O)Nc2ccc(Oc3ncnc4ccn(C)c34)cc2)c1 | 0 |
| Cc1ccc(S(=O)(=O)Nc2ccc(Nc3nccc(Nc4cccc5[nH]ncc45)n3)cc2)cc1 [GSK581271] | 0 |
| O=C(Nc1ccccc1F)NC1CCN(c2ccnc(Nc3ccc(F)cc3)n2)CC1 [GSK1379800] | 0 |
| Nc1n[nH]c2cnc(-c3ccccc3)cc12 [SB-642124] | 0 |
| c1ccc(-c2n[nH]cc2Nc2ccnc3ccccc23)nc1 [GW694077] | 0 |

tested on: T1, SNARK; conditions: concentration: 1 μM, replicates: in singlicate; n = 1
T1 construct: gene NUAK2

| Structure (SMILES) | %Inh [%] |
| --- | --- |
| CN(c1ccc(NC(=O)Nc2cc(C(F)(F)F)ccc2F)cc1)c1ccnc(Nc2ccc(S(N)(=O)=O)cc2)n1 [GW809893] | 0 |
| Nc1ncnc2c1nc(-c1ccccc1)n2-c1ccccc1 [SKF-97293] | 24 |
| CN1CCN(CCCNc2nccc(-c3c(-c4ccc(F)cc4)nn4cc(C(F)(F)F)ccc34)n2)CC1 [GW621581] | 0 |
| O=C(Nc1cccc(-c2nn3ccccc3c2-c2ccnc(Nc3cccc(C(F)(F)F)c3)n2)c1)c1c(F)cccc1F [GSK292658] | 9 |
| COc1cc(Nc2nccc(N3CCC(NC(=O)Nc4cccc(C(C)=O)c4)C3)n2)cc(OC)c1OC (stereo not shown) [GSK1379753] | 21 |
| Cl.Cl.NCC(C(=O)Nc1cc(Br)c(-c2ccnc3[nH]ccc23)s1)c1ccccc1 (stereo not shown) [GSK1269851] | 0 |
| COc1ccc(Nc2nccc(NCCNC(=O)c3cc4ccccc4s3)n2)cc1 [GSK1379896] | 0 |
